IL-1B inflam inh: inhibitors of inflammasome signaling (IL-1 beta secretion); THP-1 LPS/ATP IL-1B secretion, AlphaLISA, 16 h; active compounds read low; AID 743279; 360,000 compounds, 4.7% hits; activity change, % at 57.5 µM; in the data active = activity change below about -50%; inconclusive = mostly about -30% to -49%
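THP-1 cells pretreated 1 hr with compounds (up to 57.5 uM final), then stimulated with LPS (250 ng/mL final) plus ATP (1.25 mM final); secreted IL-1B measured by AlphaLISA after 16 hr, decreased signal indicating inhibition.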
TDP1 cell noCPT: qHTS for Inhibitors of human tyrosyl-DNA phosphodiesterase 1 (TDP1): qHTS in cells in absence of CPT. DT40 Tdp1-/- hTDP1 cells, no CPT, ATP luminescence, 48 h. Potency, µM (doses to about 46.2 µM), inactives show at the top dose activity change, negative = growth inhibition, most hits filed as inhibitors. 420,000 compounds, 15% hits; also: potency is read from the fitted curve at half-maximal effect; nearly all actives have a fitted effect of over 55% in size
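Compound effects on proliferation are scored in DT40 Tdp1-/-;hTDP1 cells in the absence of CPT. ATP levels (CellTiter-Glo luminescence) are recorded after a ≥48 hr, 37 °C incubation.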
DT40 TDP1 CPT: DT40-hTDP1 cell growth loss with CPT; AID 686979; chicken DT40 Tdp1-/-;hTDP1 cells + 20 nM CPT, ATP luminescence, 48 h; Potency, µM (titrated, usually from 46.2 µM), for inactives: at the highest dose activity change, negative = growth inhibition, most hits filed as inhibitors; 420,000 compounds, 12% hits; also: potency is read from the fitted curve at half-maximal effect; nearly all actives have a fitted effect of over 55% in size
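Chicken DT40 Tdp1-/- cells complemented with human TDP1, 400 cells/well, exposed to compounds plus 20 nM camptothecin for at least 48 h at 37 C; viability read as ATP content by CellTiter-Glo luminescence.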
HT1080NT lethal: kills 2HG-producing HT-1080-NT fibrosarcoma cells. HT-1080-NT fibrosarcoma viability, CellTiter-Glo ATP luminescence, 48 h. Potency, µM (titrated, usually from 46.1 µM), for inactives: at the top dose activity, negative = less viability, usual class: cytotoxic. 360,000 compounds, 1.6% hits. AID 686970;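 also: NT is the 2HG producing partner of a matched IDH1 knockdown line; potency is read from the fitted curve at half-maximal effect; 0% = DMSO-treated cells and -100% = media-only wells without cells; nearly all actives have a fitted effect of over 55% in size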
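A 48-hour cytotoxicity screen used HT-1080-NT cells plated 2 hours before compound delivery. ATP-based CellTiter-Glo luminescence measured viability, normalized to DMSO and no-cell controls.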
ELG1 DNA repair: ELG1-dependent DNA repair inhibition; HEK293T ELG1-luciferase reporter, luminescence, 16 h; DNA damage induced by 5-fluorouridine; Potency, µM (doses to about 46.1 µM), inactives show at the top dose activity change, negative = inhibition, hits mostly inhibitors; 330,000 compounds, 2.3% hits; AID 504467; also: potency is read from the fitted curve at half-maximal effect; nearly all actives have a fitted effect of over 55% in size
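Step one: seed 2,000 cells per well. Step two: pin-transfer compound or DMSO alongside 5-fluorouridine. Step three: incubate 16 hr, 37 °C, 5% CO2. Step four: add ONE-Glo, wait 30 min, read luminescence.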
HT1080 IDH1KD tx: HT-1080 IDH1 knockdown cell toxicity (counter line) | HT-1080 IDH1 knockdown viability, ATP luminescence, 48 h | 360,000 compounds, 2% hits | Potency, µM (titrated, usually from 46.1 µM), inactives show at the highest dose activity, negative = toxicity, actives largely listed as cytotoxic;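 also: potency is read from the fitted curve at half-maximal effect; 0% = DMSO wells and -100% = cell-free medium wells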
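Cytotoxicity counter-line: IDH1KD HT-1080, 48 h, CellTiter-Glo. Curves classed by r2, magnitude and activity.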
* hit, by the source's call; [ ] = remark or other dose. A selection: hits, their analogues and other compounds. The true share with any hit is near 19%. Unless noted, calls follow the shape of the dose curve; as a rule, active = well fitted curve in the direction sought with a large enough effect; inconclusive = small, poorly fitted or top-dose-only effect, or another doubt; inactive = no such curve, though single readings can be large; an effect the other way counts as inactive or inconclusive. Unless noted, % is scaled to controls: 0 for no effect and ±100 for the full control effect.

What do the screens show for `COc1ccc(CNC(=O)Cc2csc3nc(-c4ccc(C)cc4)cn23)cc1`?
TDP1 cell noCPT: -21.7%; DT40 TDP1 CPT: -24.4%

What do the screens show for `CCOc1ccc(NC(=O)CC2C(=O)N(CC)C(=S)N2CCN2CCOCC2)cc1` (centres undefined)?
IL-1B inflam inh: 1.2; TDP1 cell noCPT: inconclusive; DT40 TDP1 CPT: inconclusive; HT1080NT lethal: -1.0%; ELG1 DNA repair: -1.5%; HT1080 IDH1KD tx: 9.8%

How did Cc1ccc(S(=O)(=O)NCCNC(=O)CN2CCOCC2)cc1 do in these assays?
IL-1B inflam inh: -1.1; TDP1 cell noCPT: -0.6%; DT40 TDP1 CPT: 11.2%; HT1080NT lethal: -1.3%; ELG1 DNA repair: 15.0%; HT1080 IDH1KD tx: -5.5%

How did O=C(c1cccc(N2C(=O)C3C4C=CC(C4)C3C2=O)c1)N1CCN(c2ccccc2)CC1 (centres undefined) do in these assays?
IL-1B inflam inh: inconclusive; TDP1 cell noCPT: -13.7%; DT40 TDP1 CPT: 3.1%; HT1080NT lethal: -8.9%; ELG1 DNA repair: inconclusive; HT1080 IDH1KD tx: 8.2%

How did Cn1cc(Br)c(C(=O)Nc2sc3c(c2C(N)=O)CCCC3)n1 do in these assays?
IL-1B inflam inh: -81.7*; TDP1 cell noCPT: 16.4µM*; DT40 TDP1 CPT: inconclusive; HT1080NT lethal: -8.9%; ELG1 DNA repair: inconclusive; HT1080 IDH1KD tx: -3.6%

How did O=C1NC[C@H](CCCCN2C[C@H](Cc3ccccc3)N(Cc3ccccc3)C(=O)C2=O)N(CCC2CCCCC2)C1=O do in these assays?
IL-1B inflam inh: 23.0; TDP1 cell noCPT: 18.4µM*; DT40 TDP1 CPT: -6.3%; HT1080NT lethal: 21.2%; HT1080 IDH1KD tx: 12.4%

Results for COc1ccc(Br)cc1CN1CCSCC1 ?
IL-1B inflam inh: 9.3; TDP1 cell noCPT: inconclusive; DT40 TDP1 CPT: inconclusive; HT1080NT lethal: -2.0%; ELG1 DNA repair: 12.9%; HT1080 IDH1KD tx: 0.0%

What do the screens show for `CCc1cccc(C)c1NC(=O)CSc1nnc(CCCOc2ccc(Cl)cc2Cl)n1C`?
IL-1B inflam inh: 5.7; TDP1 cell noCPT: 14.6µM*; DT40 TDP1 CPT: 23.1µM*; HT1080NT lethal: -22.4%; ELG1 DNA repair: inconclusive; HT1080 IDH1KD tx: inconclusive

How did Cc1cccc(NC(=O)c2ccc([N+](=O)[O-])s2)n1 do in these assays?
IL-1B inflam inh: 12.0; TDP1 cell noCPT: 5.8µM*; DT40 TDP1 CPT: 8.2µM*; HT1080NT lethal: inconclusive; ELG1 DNA repair: inconclusive; HT1080 IDH1KD tx: inconclusive

How did Oc1ccccc1C1C=C(c2ccc3c(c2)OCO3)NC(c2ccc(Br)cc2)N1 (centres undefined) do in these assays?
TDP1 cell noCPT: 11.2µM*; DT40 TDP1 CPT: 11.2µM*

Results for COc1ccc2nc(N3CCCC3)[nH]c2c1 ?
IL-1B inflam inh: 8.2; TDP1 cell noCPT: -3.7%; DT40 TDP1 CPT: -7.8%; HT1080NT lethal: -2.1%; ELG1 DNA repair: inconclusive; HT1080 IDH1KD tx: 2.7%

Results for CCOC(=O)N1CCN(S(=O)(=O)c2ccc(C(=O)NNc3nc4c(C)cccc4s3)cc2)CC1 ?
IL-1B inflam inh: 86.4; TDP1 cell noCPT: 16.4µM*; DT40 TDP1 CPT: 16.4µM*; HT1080NT lethal: inconclusive; ELG1 DNA repair: inconclusive; HT1080 IDH1KD tx: inconclusive

Results for COc1cc(CNc2ccc3[nH]c(=O)[nH]c3c2)cc(Br)c1OCc1ccc(F)cc1 ?
TDP1 cell noCPT: 14.6µM*; DT40 TDP1 CPT: 7.31µM*; HT1080NT lethal: -6.6%; ELG1 DNA repair: 7.8%; HT1080 IDH1KD tx: -19.9%
